Assay results published in PubChem BioAssay.
Unmarked numbers belong to inactive results. No rule for the calls is given here.

biological target: Pantothenate synthetase (Mycobacterium tuberculosis (strain ATCC 25618 / H37Rv)) (UniProt P9WIL5); experiment: Coupled enzyme confirmation of inhibitors against recombinant Mtb PanC (AID 375); settings: coupled enzyme assay; at 10 µM, hits give high values;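 also: 0% = full reaction with vehicle and 100% = no enzyme background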
Sequence (P9WIL5 whole entry, looked up): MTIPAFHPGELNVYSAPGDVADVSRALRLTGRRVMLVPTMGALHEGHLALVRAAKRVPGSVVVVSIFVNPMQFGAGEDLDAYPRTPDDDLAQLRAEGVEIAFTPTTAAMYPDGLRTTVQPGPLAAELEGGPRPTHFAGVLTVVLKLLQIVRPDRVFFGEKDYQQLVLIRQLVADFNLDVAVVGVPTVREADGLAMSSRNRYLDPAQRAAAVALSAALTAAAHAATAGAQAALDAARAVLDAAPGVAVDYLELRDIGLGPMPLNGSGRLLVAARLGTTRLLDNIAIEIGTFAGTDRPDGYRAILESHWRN

Point of comparison: `Cc1nnc(NC(=O)CSc2cn(CCNC(=O)c3ccccc3)c3ccccc23)s1`, inhibition 0%. Against it:
- CC(C)C[C@H](NC(=O)[C@@H]1O[C@H]1C(=O)O)C(=O)NCCCCN=C(N)N — higher, 1%
- Cc1ccc(NC(=O)C2CC=CCC2C(=O)N2CCCCC2)cc1 (stereo not given) — the same, 0%
- c1ccc2c(c1)CC(N1CCCCC1)c1ccccc1N2 (stereo not given) — the same, 0%
- Cc1cc2ncn(S(=O)(=O)c3ccc(S(=O)(=O)N4CCOCC4)cc3)c2cc1C — higher, 5%
- CC(=O)OCC(=O)[C@@]1(O)[C@H](C)C[C@H]2[C@@H]3CCC4=CC(=O)C=C[C@]4(C)[C@@]3(F)[C@@H](O)C[C@@]21C — higher, 4%
- COc1ccc(-n2ncc3c(NCCCN4CCOCC4)ncnc32)cc1 — higher, 6%
- Cc1cccc(NC(=O)CS(=O)(=O)c2cn(C)c3ccccc23)c1 — the same, 0%
- CCOc1ccc2nc(SCC#N)c(C#N)cc2c1 — the same, 0%
- Cc1ccc(S(=O)(=O)N(C)Cc2cc3ccccc3[nH]c2=O)cc1 — the same, 0%
- COc1ccc(C)cc1NS(=O)(=O)c1ccc(NS(=O)(=O)c2ccc(NC(C)=O)cc2)cc1 — higher, 1%
- CCN(CC)c1ccc2c(c1)CCCN2 — higher, 3%
- COc1ccc2c3c(c(=O)oc2c1OCC(N)=O)CCCC3 — higher, 2%
- CN1[C@@H]2CC(OC(=O)[C@H](CO)c3ccccc3)C[C@H]1[C@@H]1O[C@@H]12 (stereo not given in full) — the same, 0%
- COc1ccc(Cc2nnc(NC(=O)Cc3cccs3)s2)cc1 — the same, 0%
- CCn1nccc1C(=O)Nc1nccs1 — higher, 5%
- Cc1cc(N2C(=O)C(O)=C(C(=O)c3ccc(C)o3)C2c2cccs2)no1 (stereo not given) — the same, 0%
- CCS(=O)(=O)N1CCC(C(=O)N2CCOCC2)CC1 — higher, 2%
- CCCCOc1ccc(S(=O)(=O)n2c(C)nc3ccccc32)cc1 — the same, 0%
- CC1CCN(C(=O)c2cc(-c3ccc(Cl)c(Cl)c3)on2)CC1 — higher, 3%
- Cc1[nH]c(=O)[nH]c(=O)c1S(=O)(=O)Nc1ccc(Oc2ccccc2)cc1 — higher, 6%
- COc1ccc(-c2cc(C(F)(F)F)nc(N3CCN(c4ccc(F)cc4)CC3)n2)cc1OC — the same, 0%
- Fc1cccc(Nc2cc(-n3cccn3)ncn2)c1 — higher, 3%
- COc1ccc(S(=O)(=O)N2CCSC2c2ccccc2)cc1 (stereo not given) — higher, 1%
- COC(=O)c1c(N)sc(C(=O)N2CCOCC2)c1C — the same, 0%
- COC(=O)Cn1c(=NC(=O)CSCC(=O)Nc2cc(C)on2)sc2ccccc21 — the same, 0%
- COc1ccc2c(c1)c(CC(=O)O)c(C)n2C(=O)c1ccc(Cl)cc1 — higher, 5%
- COc1ccccc1CN(Cc1nc2ccccc2c(=O)[nH]1)C(=O)Nc1ccccc1 — the same, 0%
- COc1ccc2c(=O)c3c(=O)n(Cc4ccco4)c(-c4cc(OC)c(OC)c(OC)c4)nc3oc2c1 — higher, 5%
- CCCC(=O)Nc1ccc(NC(=O)c2ccccc2OC)cn1 — the same, 0%
- CCN(Cc1cc2cc(OC)ccc2[nH]c1=O)C(=O)Cc1ccc(OC)cc1 — the same, 0%
- COc1nc(OC)nc(N2CCC(C(=O)NCc3cccs3)CC2)n1 — the same, 0%
- Cc1ccc(C2C(C#N)=C(N)Oc3cc4c(cc32)OCO4)cc1 (stereo not given) — higher, 8%
- CCn1cc(C(=O)OCc2ccc(F)cc2)c(=O)c2ccc(C)nc21 — higher, 5%
- CCN(CC)CCNC(=O)c1cc(S(C)(=O)=O)ccc1OC — the same, 0%
- O=C(O)CC1SC(=Nc2cccc(C(F)(F)F)c2)NC1=O (stereo not given) — the same, 0%
- Cc1nc(SCC(=O)CC(=O)OC(C)C)c(C#N)c(C)c1C — the same, 0%
- COc1ccc(C(F)(F)F)cc1NC(=O)c1nc2nc(C)cc(C(F)F)n2n1 — higher, 1%
- C/C(N)=C(/C#N)C(=O)COC(=O)COc1ccc(Cl)cc1 — higher, 5%
- CC(=O)c1c(OCC(=O)O)ccc2c(C)cc(=O)oc12 — the same, 0%
